ATXN viability: viability counter-screen for ATXN expression inhibitors; S2 cells (HEK-293 line with an ATXN2-luciferase reporter) viability, CellTiter-Fluor protease fluorescence, 24 h; Potency, µM (titrated, usually from 56.7 µM), hits mostly cytotoxic; 0.49% of 400,000 active; note: nearly all actives have a fitted effect of over 40% in size
HepG2 tox: counter-screen for TGF-b inhibitors: cytotoxicity in HepG2 cells | HepG2 CAGA-GFP viability, ATP luminescence, 18 h | Potency, µM (top dose mostly 46.1 µM), for inactives: at the highest dose activity change, negative = cytotoxicity, usual class: cytotoxic | 0.76% of 410,000 active | AID 588856
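CellTiter-Glo luminescence gave cytotoxicity after 18 hours at 37 degrees C. The cells were HepG2 CAGA-GFP in 1% FBS DMEM, stimulated with 500 pg/mL TGF-beta after compound addition. %Activity was normalised to no-cell wells (complete cell-killing) and DMSO (no toxicity), and curves were fitted and classified.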
TGFb SMAD3 inh: blocks TGF-b signaling; HepG2 CAGA-GFP TGF-b/SMAD3 reporter, GFP fluorescence, 18 h; TGF-beta stimulated, 500 pg/mL final; Potency, µM (top dose mostly 46.1 µM), inactives show top-dose activity, negative = inhibition, hits mostly inhibitors; 1.2% of 410,000 active; AID 588855; note: % is set by controls: 0 for no effect and ±100 for the full control effect; nearly all actives have a fitted effect of over 65% in size
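TGF-beta reporter screen: HEPG2 CAGA-GFP, 1% FBS, 500 pg/mL TGF-beta final, 18 h; per-cell GFP summed per well; curves fitted and categorized by class.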
ALOX12 inh: blocks human arachidonate 12S-lipoxygenase. Potency, µM (series often up to 108 µM), for inactives: at the highest dose activity change, negative = inhibition, actives largely listed as inhibitors. P18054. 1.1% of 580,000 active. purified 12hLO, xylenol orange hydroperoxide absorbance; note: % is set by controls: 0 for no effect and ±100 for the full control effect
Target sequence (P18054 whole entry, looked up): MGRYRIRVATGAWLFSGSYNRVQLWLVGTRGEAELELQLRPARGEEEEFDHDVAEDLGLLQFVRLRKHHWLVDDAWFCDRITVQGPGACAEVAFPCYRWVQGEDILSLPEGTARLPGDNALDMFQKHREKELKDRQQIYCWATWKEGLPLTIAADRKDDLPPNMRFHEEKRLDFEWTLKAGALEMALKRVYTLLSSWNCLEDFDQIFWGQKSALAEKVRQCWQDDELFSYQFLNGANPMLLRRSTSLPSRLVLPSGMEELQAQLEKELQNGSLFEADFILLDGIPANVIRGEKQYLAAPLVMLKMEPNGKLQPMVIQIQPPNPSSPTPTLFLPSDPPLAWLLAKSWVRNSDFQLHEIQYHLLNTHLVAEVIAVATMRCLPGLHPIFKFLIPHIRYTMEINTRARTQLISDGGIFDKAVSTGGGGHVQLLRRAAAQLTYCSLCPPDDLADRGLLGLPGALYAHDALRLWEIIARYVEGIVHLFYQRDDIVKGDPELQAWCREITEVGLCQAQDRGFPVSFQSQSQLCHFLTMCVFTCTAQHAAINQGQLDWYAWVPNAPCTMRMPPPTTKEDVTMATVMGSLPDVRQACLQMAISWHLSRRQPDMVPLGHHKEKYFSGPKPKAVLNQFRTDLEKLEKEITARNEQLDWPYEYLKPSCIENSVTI
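Purified human 12hLO at 150 nM in 25 mM Hepes, 0.01% Triton X-100, pH 7.0, preincubated 15 min at room temperature with compound. Reaction started with 40 uM arachidonic acid, 30 min at room temperature. Hydroperoxide measured by Fe-xylenol orange, 573/405 nm absorbance ratio.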
ATXN2 expr inh: ATXN2 expression inhibition. HEK-293 ATXN2-luciferase reporter, luminescence, 24 h. Potency, µM (highest dose often 57 µM), for the others: at the top dose activity change, negative = inhibition, hits mostly inhibitors. 0.72% of 360,000 active; note: % is set by controls: 0 for no effect and ±100 for the full control effect; nearly all actives have a fitted effect of over 55% in size
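qHTS (up to 57 uM final) was run with 24 h compound exposure of reporter cells at 37 °C. Each well was multiplexed: SteadyGlo luminescence measured ATXN2-luciferase expression after a fluorogenic Gly-Phe-AFC viability readout (25 uM final).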
* marks the source's active call; other numbers are inactive results; i = inactive; ? = inconclusive; . = no result shown; ! = not confirmed by another sample; [ ] = remark or other dose. Rows were chosen to be rich in hits. Some 2.7% of all compounds tested hit in one or more screens of this group. Calls come from the whole dose curve; as a rule, active = well fitted curve in the direction sought with a large enough effect; inconclusive = small, poorly fitted or top-dose-only effect, or another doubt; inactive = no such curve, though single readings can be large; an effect the other way counts as inactive or inconclusive. Potency is the fitted concentration of half-maximal effect.

SMILES	ATXN viability	HepG2 tox	TGFb SMAD3 inh	ALOX12 inh	ATXN2 expr inh
COc1ccc(C(=O)NC(=S)NNC(=O)c2ccc(NC(C)=O)cc2)cc1Br	?	9%	4%	13µM*	-6%
COc1ccccc1S(=O)(=O)c1ccccc1[N+](=O)[O-]	i	0%	?	-12%	-2%
CCCCOC(=O)c1c(C)oc2ccc(NS(=O)(=O)c3ccc4c5c(cccc35)C(=O)N4)cc12	i	-18%	14µM*	?	?
Cc1onc(-c2ccccc2)c1C(=O)NN=Cc1cc(Cl)cc(Cl)c1O	.	.	.	13µM*	.
S=c1[nH]nc(C2CCCCC2)n1/N=C/c1ccccn1	i	-17%	-4%	18µM*	6%
COc1ccc(C(=O)c2ccc(Cl)cc2)c2ccccc12	i	-8%	-13%	12%	-8%
O=C(NCCc1ccccc1)c1ccc(CSc2nc3ccncc3n2Cc2cccc(F)c2)cc1	.	-6%	?	-15%	.
CC(NC(=O)NCCNc1cnccn1)c1ccc(C#N)cc1 (configuration not stated)	.	.	.	-29%	.
Cc1ccc2cc(C3C(C#N)=C(N)Oc4c3ccc3cccnc43)c(=O)[nH]c2c1 (configuration not stated)	i	-4%	?	25µM*	?
COc1cc2c(cc1NC(=O)CCC(=O)O)oc1ccccc12	i	-1%	1%	-24%	2%
CSc1nc(N)c2c(n1)NC1=C(C(=O)CC(C)(C)C1)C2c1ccc(F)cc1 (configuration not stated)	.	.	.	-40%	.
O=C(NC(=S)Nc1nc(-c2ccccc2)cs1)c1cncc(Br)c1	i	-4%	0%	2%	6%
NC(=O)CCN(C(=O)c1ccc(C(F)(F)F)cc1)c1ccccc1	.	.	.	1%	.
S=C(NCc1ccccc1)Nc1ccc(Sc2ccc(Br)cc2)cc1	.	.	.	28µM*	.
CN1C(=O)/C(=C/c2cccc([N+](=O)[O-])c2)C(=O)N1c1ccccc1	i	-9%	-13%	40µM*	-6%
CC(C(=O)Nc1ccc(F)cc1)n1nnc2sc(-c3ccccc3)cc2c1=O (configuration not stated)	.	.	.	32µM*	.
CCOC(=O)c1c(-c2ccc(OC)cc2)csc1/N=C/C1C(=O)CCCC1=O	i	16µM*	37%	8%	-15%
CCCN1C(=O)Cc2ccccc2C1C(=O)NCc1ccc(F)c(Cl)c1 (configuration not stated)	.	.	.	-26%	.
Cc1cccc(CN2C(=O)c3ccccc3Sc3ccc(C(=O)NCCCN4CCOCC4)cc32)c1	?	11µM*!	11µM*!	?	-29%
COc1ccc(Cl)cc1C(Nc1cccnc1)c1ccc2cccnc2c1O (configuration not stated)	i	-9%	?	?	?
O=C(CNc1cccc2ccccc12)N/N=C/C=C/c1ccco1	?	-3%	-27%	32µM*	.
COc1ccc(CCC(C)Nc2ccc(F)c(F)c2)cc1 (configuration not stated)	i	-2%	-3%	21%	-14%
Cc1ccc(OCCCOc2ccccc2/C=N/NC(=O)c2cccc(Cl)c2)c(C)c1	.	.	.	-4%	.
CCOc1ccc(-c2cc(C(=O)NCCCn3ccnc3)c3ccccc3n2)cc1	?	-15%	-1%	12%	-10%
Cc1ccc(Cn2c(Sc3ccc(C)cc3)nc3c2c(=O)[nH]c(=O)n3C)cc1	.	.	.	-5%	.
SMILES	ATXN viability	HepG2 tox	TGFb SMAD3 inh	ALOX12 inh	ATXN2 expr inh
Nc1cccc(C(=O)c2ccc(F)cc2)c1	.	.	.	28%	.
COC(=O)[C@@H]1Cc2ncn(C)c2CN1S(=O)(=O)c1ccc(OC)cc1	.	.	.	32µM*	.
COc1ccc(NC(=O)c2ccc3oc(=O)c(S(=O)(=O)c4ccc(F)cc4)cc3c2)cc1OC	?	-73%	11µM*	-25%	-25%
CCc1nn(-c2ccccc2)c2c1CN(C(=O)NCC(=O)OC)C(c1ccc(F)cc1)c1cccn1-2 (configuration not stated)	.	.	.	-19%	.
O=C1/C(=C/c2ccccc2F)CCc2ccccc21	.	.	.	3.2µM*	.
COc1ccc(-c2c(C)oc3cc(OCC(=O)OC(C)(C)C)ccc3c2=O)cc1	.	.	.	-16%	.
CCc1ccc(C2c3[nH]c4ccccc4c3CCN2C(=O)CN2CCN(CC)CC2)cc1 (configuration not stated)	25µM*	13µM*	?	?	?
Cc1cccc(C(=O)N2CCC(=O)N(C(COCc3cccc(C(F)(F)F)c3)Cc3ccccc3)CC2)c1 (configuration not stated)	32µM*	-56%	?	-8%	0%
CN1CCC(NC(=O)c2ccc3c(c2)n(Cc2ccc(F)cc2)c(=O)c2ccnn23)CC1	.	.	.	20µM*	.
Cc1ccc(CN(C)C(=O)c2cc(S(=O)(=O)Nc3ccc(C)cc3)ccc2C)cc1	.	.	.	1%	.
N=c1sccn1CC(=O)Nc1cccc(S(=O)(=O)N2CCCCCC2)c1	16µM*	1%	-2%	-14%	.
CCOCCCNCc1ccc(C)s1	.	.	.	-2%	.
COc1cc(Nc2nc3ccccc3nc2C(=O)OC(C)C)cc(OC)c1	.	.	.	6.3µM*	.
Cc1ccc(-c2csc(N)c2C#N)c(C)c1	.	.	.	22µM*	.
CSc1ccc(CCNC(=O)CCc2nnc3ccc(N4CCCCC4)nn23)cc1	i	2.8µM*	?	22%	-20%
CCOc1ccc(NC(=O)C(C)Oc2ccc(F)cc2)c2cccnc12 (configuration not stated)	.	.	.	6%	.
O=C(C(=Cc1ccc(F)cc1)c1ccccc1)c1ccc(O)cc1	?	-54%	?	?	-20%
O=C(Nc1cc(Cl)cc(Cl)c1)c1ccc(F)c(S(=O)(=O)NCc2ccccc2Cl)c1	.	-111%	?	-27%	.
CCCCCCCCCCCCCC[N+](C)(C)C	?	.	.	2%[22.9 µM]	22µM*
OC1CCCN(c2ccc(-c3nc(-c4cccc(C(F)(F)F)c4)no3)cn2)C1 (configuration not stated)	.	.	.	30%	.
N#C/C(=N\Nc1ccc(S(=O)(=O)N2CCc3ccccc32)cc1)C(N)=S	i	-62%	11µM*	16µM*	-27%[11.3 µM]
Cc1ccc(OCC(=O)c2cc(C)n(-c3ccccc3)c2C)c([N+](=O)[O-])n1	i	-15%	?	0%	3.2µM*
Cc1cc(C(=O)CCl)c(C)n1CCc1ccccc1	?	7.9µM*	?	-28%	-33%[11.3 µM]
CC(CCc1ccco1)NC(=O)c1ccc(Cl)c(S(=O)(=O)NC2CC2)c1 (configuration not stated)	.	.	.	-22%	.
c1ccc(Nc2cc3c(cn2)CN(Cc2cccs2)CCN3)cc1	.	.	.	-1%[176 µM]	.
CCn1nc(C(=O)NC(CC(=O)OC)c2ccc(F)cc2)c2ccccc2c1=O (configuration not stated)	.	.	.	-7%	.
Oc1c(C(Nc2ccccn2)c2cccnc2)cc(Cl)c2cccnc12 (configuration not stated)	i	-16%	0%	?	22µM*
CC(=O)N[C@@H](C)c1nc2ccccc2n1CCCN1CCN(c2nc(-c3ccc(C)cc3)cs2)CC1	?	-11%	8.9µM*	-1%	?
COC(=O)c1c(SCC(=O)Nc2cc(C)cc(C)c2)[nH]c2ccccc2c1=O	i	10µM*	13µM*	-18%	?
O=C(Nc1cccc(C(=O)OCc2cc(=O)n3c4c(sc3n2)CCCC4)c1)c1ccc(Cl)cc1	.	-31%	10µM*	?	.
